Laboratory results as given in PubChem BioAssay (Tox21).
Unmarked numbers belong to inactive results. Results filed as inconclusive are left out. Entries that show only a call come without a potency. Activity calls are given as the source filed them. Unless noted, calls follow the shape of the dose curve; as a rule, active = well fitted curve in the direction sought with a large enough effect in the repeat runs; inconclusive = weak or mixed curves; inactive = no such curve, though single readings can be large; an effect the other way counts as inactive or inconclusive.

Assays:
[1] = qHTS assay to identify small molecule antagonists of the glucocorticoid receptor (GR) signaling pathway - cell viability counter screen (AID 720693); also: nearly all actives have a fitted effect of over 55% in size
[2] = qHTS assay to identify small molecule antagonists of the androgen receptor (AR) signaling pathway - cell viability counter screen (AID 743033; also: nearly all actives have a fitted effect of over 45% in size)
[3] = qHTS assay to identify small molecule antagonists of the androgen receptor (AR) signaling pathway using the MDA cell line - cell viability counter screen (AID 743041; also: nearly all actives have a fitted effect of over 45% in size)
Method in brief: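 In this qHTS counter assay, fluorescence intensity after CellTiter-Fluor addition indicated viability of MDA-kb2 AR-luc cells given compounds and R1881 for 16 h at 37C.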

[4] = qHTS assay to identify small molecule antagonists of the thyroid receptor (TR) signaling pathway - cell viability counter screen (AID 743064); also: nearly all actives have a fitted effect of over 50% in size
Method in brief: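 Counter screen for cytotoxicity: compound plus T3 (1 nM final) on GH3.TRE-Luc cells, 23.5 h at 37 °C, then fluorescence viability readout with CellTiter-Fluor.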

[5] = qHTS assay to identify small molecule antagonists of the thyroid receptor (TR) signaling pathway (AID 743065); also: nearly all actives have a fitted effect of over 55% in size; also: potency is read from the fitted curve at half-maximal effect; as to activity, negative = inhibition: series mostly up to about 70 µM
Method in brief: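 GH3.TRE-Luc rat pituitary cells carrying two TR response elements driving luciferase were plated for 4 h, given compound plus 1 nM T3 (final), and incubated 23.5 h at 37 C. ONE-Glo luminescence measured reporter inhibition; CellTiter-Fluor fluorescence tracked cytotoxicity.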

[6] = system: thyroid hormone receptor (rat, GH3 cells); test: qHTS assay to identify small molecule agonists of the thyroid receptor (TR) signaling pathway (AID 743066; calls by dose curve)
[7] = target: Estrogen receptor (Homo sapiens) (UniProt P03372); test: qHTS assay to identify small molecule antagonists of the estrogen receptor alpha (ER-alpha) signaling pathway (AID 743069; active = well fitted curve in the direction sought with a large enough effect in the signal ratio in the repeat runs, not every such curve was filed as active; the % refers to the signal ratio)
Method in brief: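 A 17beta-estradiol challenge was applied right after compound transfer to ER-alpha-UAS-bla HEK293 cells previously kept in charcoal-stripped serum. Plates stood 18 hr at 37C and 5% CO2; fluorescence was read following 2 hr FRET substrate loading at room temperature.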

[8] = qHTS assay to identify small molecule antagonists of the estrogen receptor alpha (ER-alpha) signaling pathway - cell viability counter screen (AID 743074; calls by dose curve;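 also: HEK293 cells carrying ER-alpha-UAS-bla reporter stimulated with 17beta-estradiol; nearly all actives have a fitted effect of over 45% in size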)
[9] = target: Estrogen receptor (Homo sapiens) (UniProt P03372); test: qHTS assay to identify small molecule agonists of the estrogen receptor alpha (ER-alpha) signaling pathway (AID 743075; calls by dose curve;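 also: HEK293 GripTite cells with ER-alpha and UAS-driven beta-lactamase reporter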)
[10] = target: Estrogen receptor (Homo sapiens) (UniProt P03372); test: qHTS assay to identify small molecule agonists of the estrogen receptor alpha (ER-alpha) signaling pathway using the BG1 cell line (AID 743079); also: nearly all actives have a fitted effect of over 20% in size; also: potency is read from the fitted curve at half-maximal effect
[11] = qHTS assay to identify small molecule antagonists of the estrogen receptor alpha (ER-alpha) signaling pathway using the BG1 cell line - cell viability counter screen (AID 743081);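 also: compound given together with 17beta-estradiol as the ER stimulus; series mostly up to about 70 µM; nearly all actives have a fitted effect of over 45% in size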
Aromatase (Homo sapiens) = Aromatase (Homo sapiens) (UniProt P11511); test: qHTS assay to identify aromatase inhibitors (AID 743083); also: series mostly up to about 70 µM; nearly all actives have a fitted effect of over 55% in size
[12] = qHTS assay for identifying genotoxic compounds that show differential cytotoxicity against isogenic chicken DT40 cell lines with known DNA damage response pathways - Rev3 mutant cell line (AID 743014); also: nearly all actives have a fitted effect of over 55% in size; also: potency is read from the fitted curve at half-maximal effect
[13] = qHTS assay to identify small molecule antagonists of the estrogen receptor alpha (ER-alpha) signaling pathway using the BG1 cell line (AID 743080; calls by dose curve;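 also: BG1 cells stimulated with 17beta-estradiol alongside compound; series mostly up to about 70 µM; nearly all actives have a fitted effect of over 25% in size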)
Method in brief: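 Luciferase inhibition measured with ONE-Glo after 30 min at RT in BG1Luc4E2 cells given test compounds and 17beta-estradiol for 21.5 h at 37 C; CellTiter-Fluor viability read in the same wells beforehand.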

[14] = qHTS assay for identifying genotoxic compounds that show differential cytotoxicity against isogenic chicken DT40 cell lines with known DNA damage response pathways - wild type cell line (AID 743012); also: nearly all actives have a fitted effect of over 60% in size; also: potency is read from the fitted curve at half-maximal effect
Method in brief: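 Cytotoxicity in repair-proficient parental chicken DT40 cells serves as the comparator for Rad54/Ku70- and Rev3-deficient lines. Cells were exposed to compounds for 40 h at 37 C/5% CO2, and ATP-based luminescence (CellTiter-Glo) measured viability.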

[15] = qHTS assay for identifying genotoxic compounds that show differential cytotoxicity against isogenic chicken DT40 cell lines with known DNA damage response pathways - Rad54/Ku70 mutant cell line (AID 743015); also: nearly all actives have a fitted effect of over 60% in size; also: potency is read from the fitted curve at half-maximal effect
[16] = target: Androgen receptor (Homo sapiens) (UniProt P10275); test: qHTS assay to identify small molecule agonists of the androgen receptor (AR) signaling pathway using the MDA cell line (AID 743040; also: nearly all actives have a fitted effect of over 20% in size)
Method in brief: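 Cell-based luciferase reporter: MDA-kb2, MMTV promoter (AR + GR response elements). 16 h compound exposure at 37C; ONE-Glo, 30 min RT, luminescence.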

[17] = target: Androgen receptor (Homo sapiens) (UniProt P10275); test: qHTS assay to identify small molecule antagonists of the androgen receptor (AR) signaling pathway using the MDA cell line (AID 743042; also: nearly all actives have a fitted effect of over 55% in size)
Method in brief: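 MDA-kb2 cells (human breast carcinoma, stably carrying an MMTV-luciferase reporter responsive to AR and GR) were plated at 3,000 cells/well and preincubated 5 hr at 37C, then given compound plus R1881 agonist for 16 h. ONE-Glo luminescence was read.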

[18] = target: Androgen receptor (Homo sapiens) (UniProt P10275); test: qHTS assay to identify small molecule antagonists of the androgen receptor (AR) signaling pathway (AID 743035; active = well fitted inhibition curve with a large enough effect in the signal ratio in the repeat runs, not every such curve was filed as active; the % refers to the signal ratio)
Method in brief: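 Steps: seed AR-UAS-bla GripTite HEK293 cells, incubate 4 h at 37C; pin in test compound, then add agonist R1881; incubate 16 h at 37C; add LiveBLAzer B/G FRET substrate, 2 h at room temperature; read fluorescence.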

[19] = target: Androgen receptor (Homo sapiens) (UniProt P10275); test: qHTS assay to identify small molecule agonists of the androgen receptor (AR) signaling pathway (AID 743036; active = well fitted activation curve with a large enough effect in the signal ratio in the repeat runs, with a control signal flat, not every such curve was filed as active; the % refers to the signal ratio)
Method in brief: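 In this Tox21 qHTS, 2,000 HEK293 AR-bla cells per well were incubated with compounds for 16 h at 37C and 5% CO2. Fluorescence intensity was recorded 2 h after adding LiveBLAzer B/G FRET substrate at room temperature.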

Sequence of Androgen receptor (Homo sapiens) (P10275 whole entry, looked up): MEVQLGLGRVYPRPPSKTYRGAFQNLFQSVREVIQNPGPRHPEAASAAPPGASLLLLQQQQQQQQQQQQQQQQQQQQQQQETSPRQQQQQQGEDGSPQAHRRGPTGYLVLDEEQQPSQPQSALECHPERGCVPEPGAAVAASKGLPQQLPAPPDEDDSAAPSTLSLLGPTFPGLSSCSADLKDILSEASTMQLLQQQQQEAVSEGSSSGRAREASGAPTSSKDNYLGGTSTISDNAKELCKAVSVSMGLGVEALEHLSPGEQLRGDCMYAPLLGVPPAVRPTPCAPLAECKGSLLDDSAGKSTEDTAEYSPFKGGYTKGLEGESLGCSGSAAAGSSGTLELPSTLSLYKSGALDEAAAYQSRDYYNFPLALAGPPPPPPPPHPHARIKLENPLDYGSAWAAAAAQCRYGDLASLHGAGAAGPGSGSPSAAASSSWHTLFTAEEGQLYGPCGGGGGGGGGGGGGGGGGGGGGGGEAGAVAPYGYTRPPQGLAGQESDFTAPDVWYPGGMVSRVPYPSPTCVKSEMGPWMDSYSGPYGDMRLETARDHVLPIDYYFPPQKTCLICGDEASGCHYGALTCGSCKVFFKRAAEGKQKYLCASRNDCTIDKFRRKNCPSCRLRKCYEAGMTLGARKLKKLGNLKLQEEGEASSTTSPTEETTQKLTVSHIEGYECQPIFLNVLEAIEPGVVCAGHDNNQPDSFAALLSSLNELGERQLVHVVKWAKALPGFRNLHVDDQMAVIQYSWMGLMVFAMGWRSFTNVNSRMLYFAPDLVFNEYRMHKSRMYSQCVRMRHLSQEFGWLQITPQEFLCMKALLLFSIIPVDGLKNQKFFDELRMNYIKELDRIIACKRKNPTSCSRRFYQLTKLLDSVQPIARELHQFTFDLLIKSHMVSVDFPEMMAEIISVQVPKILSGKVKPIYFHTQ
Sequence of Estrogen receptor (Homo sapiens) (P03372 whole entry, looked up): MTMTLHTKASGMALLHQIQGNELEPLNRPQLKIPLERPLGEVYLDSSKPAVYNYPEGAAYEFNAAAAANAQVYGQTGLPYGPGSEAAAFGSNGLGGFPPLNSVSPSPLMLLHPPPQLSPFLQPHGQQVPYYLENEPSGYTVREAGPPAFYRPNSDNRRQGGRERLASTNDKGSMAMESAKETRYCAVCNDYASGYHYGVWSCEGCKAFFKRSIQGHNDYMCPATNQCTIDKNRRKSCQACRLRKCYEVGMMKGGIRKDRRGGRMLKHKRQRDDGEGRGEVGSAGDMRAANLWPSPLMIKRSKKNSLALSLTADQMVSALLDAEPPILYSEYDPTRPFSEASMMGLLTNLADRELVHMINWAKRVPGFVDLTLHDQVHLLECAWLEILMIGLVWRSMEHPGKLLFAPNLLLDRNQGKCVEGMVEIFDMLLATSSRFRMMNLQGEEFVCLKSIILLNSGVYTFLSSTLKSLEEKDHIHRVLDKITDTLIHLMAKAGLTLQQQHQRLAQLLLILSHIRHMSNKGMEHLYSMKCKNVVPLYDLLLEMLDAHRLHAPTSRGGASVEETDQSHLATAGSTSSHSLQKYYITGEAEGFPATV
Sequence of Aromatase (Homo sapiens) (P11511 whole entry, looked up): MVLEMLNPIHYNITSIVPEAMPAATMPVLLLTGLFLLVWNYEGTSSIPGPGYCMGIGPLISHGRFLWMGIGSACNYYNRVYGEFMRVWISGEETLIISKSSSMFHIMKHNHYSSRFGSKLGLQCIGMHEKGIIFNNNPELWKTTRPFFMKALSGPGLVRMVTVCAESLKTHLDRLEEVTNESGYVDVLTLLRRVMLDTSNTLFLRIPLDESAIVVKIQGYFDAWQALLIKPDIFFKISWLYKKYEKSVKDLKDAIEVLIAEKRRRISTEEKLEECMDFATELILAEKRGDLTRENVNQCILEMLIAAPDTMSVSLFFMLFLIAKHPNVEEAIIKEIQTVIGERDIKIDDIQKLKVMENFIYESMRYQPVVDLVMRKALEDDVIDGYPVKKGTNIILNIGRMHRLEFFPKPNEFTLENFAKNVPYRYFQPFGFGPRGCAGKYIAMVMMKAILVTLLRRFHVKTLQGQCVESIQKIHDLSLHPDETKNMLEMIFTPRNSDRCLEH

COc1ccc(C(=O)Nc2ccccc2)cc1[N+](=O)[O-]
Potency [1]: inactive | Potency [2]: inactive | Potency [3]: inactive | Potency [4]: inactive | Potency [5]: inactive | outcome [6]: inactive | Potency [7]: inactive | outcome [8]: inactive | Potency [9]: inactive | Potency [10]: 3.09 µM (active) | Potency [11]: inactive | Potency (Aromatase (Homo sapiens)): inactive

Clc1ccccc1-c1nc(-c2ccncc2)no1
Potency [1]: inactive | Potency [12]: inactive | Potency [2]: inactive | Potency [3]: inactive | Potency [5]: inactive | outcome [6]: inactive | outcome [8]: inactive | Potency [11]: inactive | Potency (Aromatase (Homo sapiens)): inactive

COC=O
viability change, negative = cytotoxic [1]: -0.963% [at 7.04 µM] | Potency [12]: 4.48 µM (active) | activity change, negative = cytotoxicity [2]: -27.8% [at 7.04 µM] | viability change, negative = cytotoxic [3]: 12.8% [at 8.47 µM] | activity change, negative = cytotoxic [4]: 17.8% [at 8.44 µM] | activity, negative = inhibition [5]: 9.66% [at 8.44 µM] | activation [6]: 0.249% [at 8.08 µM] | activity, negative = cytotoxicity [8]: 7.46% [at 6.72 µM] | activation [9]: 2.27% [at 6.71 µM] | activation [10]: 11.2% [at 8.47 µM] | activity change, negative = inhibition [13]: 1.93% [at 8.47 µM] | activity change, negative = cytotoxicity [11]: 4.5% [at 8.47 µM] | activity, negative = inhibition (Aromatase (Homo sapiens)): 2.56% [at 8.47 µM]

C[C@]12CCC(=O)C=C1[C@@H]1C[C@@H]1[C@H]1[C@@H]3[C@@H]4C[C@@H]4[C@@]4(CCC(=O)O4)[C@@]3(C)CC[C@@H]12
Potency [14]: 9.44 µM (active) | Potency [12]: 11.9 µM (active) | Potency [2]: inactive | Potency [3]: inactive | Potency [5]: 21.1 µM (active) | outcome [6]: inactive | outcome [8]: inactive | Potency [11]: inactive | Potency (Aromatase (Homo sapiens)): inactive

S=c1[nH][nH]c(=S)s1
Potency [1]: inactive | Potency [12]: inactive | Potency [3]: inactive | Potency [4]: inactive | Potency [5]: inactive | outcome [6]: inactive | Potency [7]: inactive | outcome [8]: inactive | Potency [9]: inactive | Potency [10]: inactive | Potency [13]: inactive | Potency [11]: inactive | Potency (Aromatase (Homo sapiens)): inactive

O=Cc1ccc([N+](=O)[O-])cc1
Potency [1]: inactive | Potency [15]: 48.9 µM (active) | Potency [2]: inactive | Potency [3]: inactive | Potency [4]: inactive | Potency [5]: inactive | outcome [6]: inactive | Potency [7]: inactive | outcome [8]: inactive | Potency [9]: inactive | Potency [10]: 30.8 µM (active) | Potency [13]: inactive | Potency [11]: inactive | Potency (Aromatase (Homo sapiens)): inactive

O=c1[nH][nH]c2ccccc12
Potency [1]: inactive | Potency [15]: inactive | Potency [2]: inactive | outcome [16]: inactive | Potency [3]: inactive | Potency [17]: inactive | Potency [4]: inactive | Potency [5]: inactive | outcome [6]: inactive | Potency [7]: inactive | outcome [8]: inactive | Potency [9]: inactive | Potency [10]: inactive | Potency [13]: inactive | Potency [11]: inactive | Potency (Aromatase (Homo sapiens)): inactive

CS(C)=O
Potency [1]: inactive | Potency [2]: inactive | Potency [3]: inactive | Potency [4]: inactive | Potency [5]: inactive | outcome [6]: inactive | outcome [8]: inactive | Potency [11]: inactive | Potency (Aromatase (Homo sapiens)): inactive

O=C(O)c1ccc2c(c1)nc(C(=O)NC1CCN(C3CC3)CC1)n2Cc1cc(-c2ccc(Cl)s2)on1
Potency [1]: inactive | Potency [12]: inactive | Potency [2]: inactive | Potency [3]: inactive | Potency [4]: inactive | Potency [5]: inactive | outcome [6]: inactive | outcome [8]: inactive | Potency [9]: inactive | Potency [10]: inactive | Potency [13]: inactive | Potency [11]: inactive | Potency (Aromatase (Homo sapiens)): inactive

O=C(N[C@@H](Cc1ccccc1)[C@@H](O)C(=O)N1C[C@@H](O)[C@@H](O)C1)c1cc2cc(Cl)ccc2[nH]1
Potency [1]: inactive | Potency [3]: inactive | Potency [5]: 61.1 µM (active) | outcome [6]: inactive | outcome [8]: inactive | Potency [9]: inactive | Potency [13]: inactive | Potency [11]: inactive | Potency (Aromatase (Homo sapiens)): inactive

O=C(OCCOCCOCCOC(=O)c1ccccc1)c1ccccc1
Potency [1]: inactive | Potency [2]: inactive | Potency [3]: inactive | Potency [4]: inactive | Potency [5]: inactive | outcome [6]: inactive | Potency [7]: inactive | outcome [8]: inactive | Potency [9]: inactive | Potency [10]: inactive | Potency [13]: inactive | Potency [11]: inactive | Potency (Aromatase (Homo sapiens)): inactive

CNc1ccccc1
Potency [14]: inactive | Potency [12]: inactive | Potency [15]: inactive | Potency [2]: inactive | Potency [4]: inactive | Potency [5]: inactive | outcome [6]: inactive | Potency [7]: inactive | outcome [8]: inactive | Potency [9]: inactive | Potency [10]: inactive | Potency [13]: inactive | Potency [11]: inactive | Potency (Aromatase (Homo sapiens)): inactive

O=c1[nH]nc(-c2ccc([N+](=O)[O-])o2)o1
Potency [1]: inactive | Potency [12]: 19.3 µM (active) | Potency [2]: inactive | Potency [5]: inactive | outcome [6]: inactive | outcome [8]: inactive | Potency [9]: inactive | Potency [10]: inactive | Potency [13]: inactive | Potency (Aromatase (Homo sapiens)): inactive

CCCCCCCCNC
Potency [14]: inactive | Potency [12]: inactive | Potency [15]: inactive | Potency [2]: inactive | Potency [3]: inactive | Potency [4]: inactive | Potency [5]: inactive | outcome [6]: inactive | Potency [11]: inactive | Potency (Aromatase (Homo sapiens)): inactive

N#C[C@@H]1CC(F)(F)CN1C(=O)CNC1CC2CCC(C1)N2c1ncccn1 (some centres undefined)
Potency [1]: inactive | Potency [2]: inactive | Potency [18]: inactive | outcome [19]: inactive | outcome [16]: inactive | Potency [3]: inactive | Potency [17]: inactive | Potency [4]: inactive | Potency [7]: inactive | outcome [8]: inactive | Potency [9]: inactive | Potency [10]: inactive | Potency [11]: inactive | Potency (Aromatase (Homo sapiens)): inactive

CCN(CCCCOC(=O)c1ccc(OC)c(OC)c1)C(C)Cc1ccc(OC)cc1 (centres undefined)
Potency [1]: inactive | Potency [15]: inactive | Potency [2]: inactive | Potency [3]: inactive | Potency [4]: inactive | outcome [6]: inactive | Potency [7]: inactive | outcome [8]: inactive | Potency [9]: inactive | Potency [10]: inactive | Potency [13]: inactive | Potency [11]: inactive | Potency (Aromatase (Homo sapiens)): inactive

N#Cc1ccc(CC(=O)c2cccc(C(F)(F)F)c2)cc1
Potency [1]: inactive | Potency [2]: inactive | Potency [3]: inactive | Potency [4]: inactive | Potency [5]: inactive | outcome [6]: inactive | outcome [8]: inactive | Potency [11]: inactive | Potency (Aromatase (Homo sapiens)): inactive

C=C[Si]1(C)O[Si](C)(C=C)O[Si](C)(C=C)O[Si](C)(C=C)O1 (centres undefined)
Potency [1]: inactive | Potency [2]: inactive | Potency [3]: inactive | Potency [4]: inactive | Potency [5]: inactive | outcome [6]: inactive | outcome [8]: inactive | Potency [11]: inactive | Potency (Aromatase (Homo sapiens)): inactive
